According to the supplement of paper PMC9262897, “Low-cost anti-mycobacterial drug discovery using engineered E. coli” (Nature Communications, 2022):
Where a name gives a salt, the structure may show the parent alone. ± gives the standard deviation of the averaged measurements.

Experiments:
Assay in all cases: growth (OD600 after 10 h); higher = more growth (less inhibition)
[1] = system: E. coli TESEC Alr+ wild-type control; conditions: compound 0.1 mM; raw OD600 reference: median of DMSO wells 0.241, cell-free background 0.041
Description: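 TESEC Mtb Alr E. coli, or the Alr+ wild-type control, in 384-well plates with Prestwick library compounds at 0.1 mM and 1% DMSO, across arabinose induction levels of 1E3 to 1E7 nM. Growth is read as OD600 after 10 h at 37 °C in triplicate biological replicates.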

E. coli TESEC Mtb Asd = conditions: compound 0.1 mM
Description: (§1)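 TESEC E. coli strains in which the native enzyme is deleted and replaced by arabinose-inducible Mtb Asd, DapB, CysH or TrpD, each grown in its selective medium. Strains were screened against the Prestwick library at 0.1 mM and 1% DMSO in 384-well format at low and high arabinose induction. Growth is read as OD600 after 10 h in triplicate.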

E. coli TESEC Mtb DapB = conditions: compound 0.1 mM
Description: as §1

[2] = system: E. coli TESEC Alr+ wild-type control; conditions: compound 0.1 mM; raw OD600 reference: median of DMSO wells 0.49, cell-free background 0.052
Description: (§2)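 TESEC Mtb Alr E. coli (ΔaraC ΔtolC ΔentC Δalr ΔdadX, arabinose-inducible Mtb Alr) or the Alr+ wild-type control strain, grown in defined M9-fructose medium without D-alanine in 96-well plates with Prestwick library compounds at 0.1 mM and 1% DMSO. Low Alr induction is 0.1 µM arabinose and high induction is 10 mM arabinose.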

E. coli TESEC Mtb Alr = conditions: compound 0.1 mM
Description: as §2

[3] = arabinose induction (level): High, raw OD600 reference: median of DMSO wells 0.331, cell-free background 0.041
[4] = arabinose induction (level): Low, raw OD600 reference: median of DMSO wells 0.417, cell-free background 0.041
[5] = arabinose induction (level): High, raw OD600 reference: median of DMSO wells […], cell-free background 0.041
[6] = arabinose induction (level): Low, raw OD600 reference: median of DMSO wells 0.227, cell-free background 0.041
[7] = arabinose 100 nM, raw OD600 reference: median of DMSO wells 0.413, cell-free background 0.052
[8] = arabinose 10000000 nM, raw OD600 reference: median of DMSO wells […], cell-free background 0.052

Compound | growth [1] | growth (E. coli TESEC Mtb Asd; [3]) | growth (E. coli TESEC Mtb Asd; [4]) | growth (E. coli TESEC Mtb DapB; [5]) | growth (E. coli TESEC Mtb DapB; [6]) | growth [2] | growth (E. coli TESEC Mtb Alr; [7]) | growth (E. coli TESEC Mtb Alr; [8])
CN(C)CCCN1c2ccccc2Sc2ccc(Cl)cc21 [Chlorpromazine hydrochloride] | 0.0844 ± 0.00072 | 0.0646 ± 0.0046 | 0.0699 ± 0.0027 | 0.13 ± 0.012 | 0.25 ± 0.08 | 0.105 ± 0.046 | 0.425 ± 0.0072 | 0.0848 ± 0.022
COC(=O)Nc1nc2cc(C(=O)c3ccccc3)ccc2[nH]1 [Mebendazole] | 0.202 ± 0.005 | 0.306 ± 0.021 | 0.398 ± 0.078 | 0.206 ± 0.017 | 0.273 ± 0.053 | 0.588 ± 0.031 | 0.413 ± 0.0078 | 0.342 ± 0.017
CCCCC1C(=O)N(c2ccccc2)N(c2ccc(O)cc2)C1=O (stereo not given) [Oxyphenbutazone] | 0.2 ± 0.01 | 0.366 ± 0.025 | 0.384 ± 0.047 | 0.204 ± 0.019 | 0.229 ± 0.044 | 0.436 ± 0.036 | 0.415 ± 0.0059 | 0.28 ± 0.0025
CCCCNC(=O)NS(=O)(=O)c1ccc(C)cc1 [Tolbutamide] | 0.253 ± 0.0049 | 0.222 ± 0.016 | 0.405 ± 0.074 | 0.187 ± 0.021 | 0.186 ± 0.012 | 0.521 ± 0.12 | 0.409 ± 0.006 | 0.352 ± 0.021
Fc1ccc([C@@H]2CCNC[C@H]2COc2ccc3c(c2)OCO3)cc1 [Paroxetine Hydrochloride] | 0.178 ± 0.0068 | 0.133 ± 0.0029 | 0.176 ± 0.0037 | 0.172 ± 0.027 | 0.178 ± 0.0082 | 0.444 ± 0.026 | 0.384 ± 0.0066 | 0.134 ± 0.073
N=C(N)NC(=O)Cc1c(Cl)cccc1Cl [Guanfacine hydrochloride] | 0.241 ± 0.0058 | 0.43 ± 0.13 | 0.444 ± 0.018 | 0.19 ± 0.015 | 0.214 ± 0.026 | 0.485 ± 0.018 | 0.406 ± 0.0086 | 0.329 ± 0.018
NNC(=O)c1ccncc1 [Isoniazid] | 0.242 ± 0.0073 | 0.396 ± 0.028 | 0.429 ± 0.083 | 0.194 ± 0.0035 | 0.242 ± 0.052 | 0.458 ± 0.054 | 0.405 ± 0.0067 | 0.359 ± 0.022
Cc1cnc(C(=O)NCCc2ccc(S(=O)(=O)NC(=O)NC3CCCCC3)cc2)cn1 [Glipizide] | 0.252 ± 0.0045 | 0.341 ± 0.084 | 0.406 ± 0.029 | 0.199 ± 0.032 | 0.256 ± 0.042 | 0.506 ± 0.049 | 0.419 ± 0.0083 | 0.222 ± 0.025
NC(=O)c1cnccn1 [Pyrazinamide] | 0.244 ± 0.0055 | 0.289 ± 0.057 | 0.382 ± 0.11 | 0.195 ± 0.029 | 0.209 ± 0.019 | 0.538 ± 0.071 | 0.421 ± 0.013 | 0.366 ± 0.015
CC[C@@H](CO)NCCN[C@@H](CC)CO [Ethambutol dihydrochloride] | 0.25 ± 0.0032 | 0.353 ± 0.067 | 0.39 ± 0.091 | 0.19 ± 0.0055 | 0.2 ± 0.022 | 0.476 ± 0.06 | 0.411 ± 0.0072 | 0.366 ± 0.015
